The values below come from PubChem BioAssay AID376 (PDSP, 2006).

Hit rate of the full screen: of about 2,000 compounds, about 250 (12%) were called active. Rule as the data show it: active = hERG blockade below about -20% or above about 20%; inactive = in between. Only a selection was taken, and actives are over-represented in it overall.

This assay deals with Voltage-gated inwardly rectifying potassium channel KCNH2 (Homo sapiens) (UniProt Q12809). The assay can be described thus: modulators of KCNH2 ion channel function, cellular (AID 376).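 Also: 0% = buffer alone and 100% = reference blocker.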 The following applies: hERG-expressing cells, channel activity single-concentration screen; concentration not given here.
Voltage-gated inwardly rectifying potassium channel KCNH2 (Homo sapiens), sequence (Q12809 whole entry, looked up): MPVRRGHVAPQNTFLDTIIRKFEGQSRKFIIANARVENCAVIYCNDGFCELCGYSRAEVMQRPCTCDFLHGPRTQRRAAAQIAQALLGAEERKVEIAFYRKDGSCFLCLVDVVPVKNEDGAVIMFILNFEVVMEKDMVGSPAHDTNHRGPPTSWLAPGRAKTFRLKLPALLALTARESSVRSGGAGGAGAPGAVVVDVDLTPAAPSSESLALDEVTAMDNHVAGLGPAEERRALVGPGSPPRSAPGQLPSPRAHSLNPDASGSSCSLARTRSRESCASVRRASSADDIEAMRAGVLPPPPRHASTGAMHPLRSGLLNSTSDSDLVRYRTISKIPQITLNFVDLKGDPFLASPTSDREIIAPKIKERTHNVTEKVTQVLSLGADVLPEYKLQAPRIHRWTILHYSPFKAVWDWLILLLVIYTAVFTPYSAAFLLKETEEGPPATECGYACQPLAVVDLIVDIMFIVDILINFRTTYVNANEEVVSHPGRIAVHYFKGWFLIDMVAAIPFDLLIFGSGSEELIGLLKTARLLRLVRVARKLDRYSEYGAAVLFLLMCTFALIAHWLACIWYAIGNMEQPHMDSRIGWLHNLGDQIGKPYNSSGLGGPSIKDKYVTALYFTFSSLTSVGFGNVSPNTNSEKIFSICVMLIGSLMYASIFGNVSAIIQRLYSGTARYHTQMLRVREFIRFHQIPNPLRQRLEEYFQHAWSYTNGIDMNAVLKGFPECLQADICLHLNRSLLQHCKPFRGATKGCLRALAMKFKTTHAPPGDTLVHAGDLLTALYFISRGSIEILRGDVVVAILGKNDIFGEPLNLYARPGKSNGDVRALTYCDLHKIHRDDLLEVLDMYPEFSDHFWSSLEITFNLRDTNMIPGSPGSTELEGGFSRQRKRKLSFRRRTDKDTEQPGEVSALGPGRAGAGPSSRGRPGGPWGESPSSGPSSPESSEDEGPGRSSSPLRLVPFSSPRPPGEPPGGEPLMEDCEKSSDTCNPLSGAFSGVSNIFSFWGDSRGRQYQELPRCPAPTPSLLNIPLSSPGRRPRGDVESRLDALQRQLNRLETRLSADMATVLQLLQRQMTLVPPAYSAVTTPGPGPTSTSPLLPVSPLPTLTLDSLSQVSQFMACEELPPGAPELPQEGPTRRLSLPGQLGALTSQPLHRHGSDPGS
Take `O=C(CON1C(=O)c2ccccc2C1=O)c1ccccc1`: the hERG blockade was 13.2% (inactive).

With `CC(C)C(=O)C(C)(C)CCc1ccccn1`, the hERG blockade is 1.93% (inactive).

Take `O=C(O)C1(C(=O)O)CCN(S(=O)(=O)c2ccccc2)CC1`: the hERG blockade is -10% (inactive).

On to `O=C(O)C1CCN(Cc2oc(CO)cc(=O)c2O)C1` (stereo unspecified), for which the hERG blockade is 3.01% (inactive).

For the compound `COC(NC(N)=O)C(=O)O` (stereo unspecified), the hERG blockade is 6.05% (inactive).

Regarding `c1ccc2c(CSCc3cccc4ccccc34)cccc2c1`, the hERG blockade was 13.9% (inactive).

Take `CC(C)(C)c1ccc(NS(=O)(=O)c2ccc(N)cc2)cc1`: the hERG blockade is -2.98% (inactive).

Consider `O=c1[nH]c2[nH]c(=S)[nH]c(=S)c2[nH]1`, for which the hERG blockade was 33.1% (active).

Take `Oc1cccc2ccc(SSc3ccc4cccc(O)c4n3)nc12`: the hERG blockade was 0.631% (inactive).

As for `O=C1CSC2(CCN(CCCN3c4ccccc4Sc4ccc(Cl)cc43)CC2)N1`, the hERG blockade is 10.1% (inactive).

For `COc1ccc(-c2nc(N)c3ncn(C4OC(CO)C(O)C4O)c3n2)cc1` (stereo unspecified), the hERG blockade is -8.39% (inactive).

Take `O=C(O)C=C(C(=O)O)C12CCN3CC4=CCOC5CC(=O)NC1C5C4CC32` (stereo unspecified): the hERG blockade is 20.4% (active).

Consider `CC(CCC(=O)O)C(=O)O` (stereo unspecified), for which the hERG blockade is 2.86% (inactive).

`O=C(O)c1ccccc1C1c2ccccc2Oc2ccccc21`: the hERG blockade was 12.2% (inactive).

`Fc1cccc(CSc2ncnc3c2ncn3C2CCCS2)c1` (stereo unspecified): the hERG blockade is 12.5% (inactive).

`Cc1nc([N+](=O)[O-])cn1-c1nc2ccccn2c1[N+](=O)[O-]`: the hERG blockade was -4.23% (inactive).

As for `CN=C(N)N=C(N)Nc1cc2ccccc2c2ccccc12`, the hERG blockade is -54.4% (active).

`Cc1ncn(-c2ccccc2O)c1C`: the hERG blockade was -3.27% (inactive).

Take `OC(c1cc(C(F)(F)F)nc2c(Cl)cc(Cl)cc12)C1CCCCN1` (stereo unspecified): the hERG blockade was 28.7% (active).

Take `COc1cc(C)cc2c(-c3c(O)cc(O)c4c3CC(C)NC4C)cc(-c3cc(-c4c(O)cc(O)c5c4CC(C)NC5C)c4cc(C)cc(OC)c4c3O)c(O)c12` (stereo unspecified): the hERG blockade is 22.2% (active).

In the case of `CN(N=O)c1ccc(C=Cc2ccnc3ccccc23)cc1`, the hERG blockade is 18.7% (inactive).

Take `O=C(CC(=O)c1ccncc1)c1ccccc1`: the hERG blockade was 10.3% (inactive).

Consider `Cc1sc2ccccc2[n+]1CCC(=O)O`, for which the hERG blockade is -12.2% (inactive).

For `Cc1cc(Nc2ccc(N=Nc3ccc(O)c4ncccc34)cc2)nc(C)n1`, the hERG blockade was 7.41% (inactive).

In the case of `Cc1ccc(S(=O)(=O)Nc2ccccc2C=O)cc1`, the hERG blockade was 5.12% (inactive).

For `c1ccc2c(c1)c1ccccc1n2Cn1c2ccccc2c2ccccc21`, the hERG blockade is -38.4% (active).

Take `C=CCSc1nc2ccccc2c(=O)n1Cc1ccco1`: the hERG blockade was 3.62% (inactive).

With `Cc1ccc2nc(NN=Cc3cccc(C)n3)cc(C)c2c1`, the hERG blockade was 26.3% (active).

With `NC(N)=NC(N)=Nc1ccccc1` (tested in a mixture with another compound), the hERG blockade is -3.28% (inactive).

As to `CSc1nnnc2ccccc12`, the hERG blockade is 8.81% (inactive).

In the case of `Cn1c(=O)c2[nH]c(CCNC(=O)c3ccccc3)nc2n(C)c1=O`, the hERG blockade is -14% (inactive).
